Source: PubChem BioAssay (The Scripps Research Institute Molecular Screening Center)
The list is not random: actives were taken first. Their share in the collection is about 0.84%.
PPARg SRC2 recr: agonists of SRC-2 recruitment by human PPARgamma; PPARgamma LBD-SRC-2 recruitment, biochemical; activation, % at 8 µM; 200,000 tested, 0.34% active; AID 1032;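 note: 0% = vehicle and 100% = reference agonist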
Target sequence (P37231 whole entry, looked up, the tested form may be a part): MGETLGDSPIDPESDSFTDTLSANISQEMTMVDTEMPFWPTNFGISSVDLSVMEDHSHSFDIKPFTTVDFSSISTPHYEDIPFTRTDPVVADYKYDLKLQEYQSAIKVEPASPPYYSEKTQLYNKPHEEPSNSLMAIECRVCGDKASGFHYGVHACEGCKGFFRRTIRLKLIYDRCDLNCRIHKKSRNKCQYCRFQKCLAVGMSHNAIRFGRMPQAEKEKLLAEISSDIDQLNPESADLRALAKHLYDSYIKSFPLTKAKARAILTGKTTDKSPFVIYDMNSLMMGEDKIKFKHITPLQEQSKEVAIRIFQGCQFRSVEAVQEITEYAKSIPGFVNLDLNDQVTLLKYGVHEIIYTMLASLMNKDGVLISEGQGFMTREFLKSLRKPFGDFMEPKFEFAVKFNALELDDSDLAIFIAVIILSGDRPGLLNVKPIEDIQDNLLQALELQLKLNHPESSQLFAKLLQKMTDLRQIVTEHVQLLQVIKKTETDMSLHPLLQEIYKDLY
SRC3 TRFRET art: flags TR-FRET format artefacts in PPARgamma SRC-3 recruitment agonist screen. TR-FRET artefact counter-screen, PPARgamma/SRC-3 format; hits give high values. TR-FRET ratio at 8 µM. 99,000 tested, 0.39% active. AID 1048; in the data active = TR-FRET ratio above about 2000
PPARg SRC-1 ag: PPARgamma-driven SRC-1 recruitment agonism; P37231; PPARgamma-SRC-1 coactivator recruitment biochemical assay; activation, % at 8 µM; 200,000 tested, 0.41% active; in the data active = activation above about 19%;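 note: 0% = DMSO and 100% = reference agonist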
TR-FRET SRC-2 ct: counter-screen for PPARgamma SRC-2 recruitment agonists: TR-FRET artefact; 200,000 tested, 0.4% active; TR-FRET ratio at 8 µM; AID 1049; hits give high values; in the data active = TR-FRET ratio above about 2000
SRC1 TRFRET art: TR-FRET artefact, counter-screen to PPARgamma/SRC-1 agonist assay; TR-FRET detection artefact counter-screen, emission ratio; hits give high values; TR-FRET ratio at 8 µM; 99,000 tested, 0.34% active; AID 1051; in the data active = TR-FRET ratio above about 2300
PPARg SRC-3 ag: promotes SRC-3 coactivator recruitment by human PPARgamma; biochemical PPARgamma/SRC-3 coactivator recruitment assay; activation, % at 8 µM; 200,000 tested, 0.26% active; AID 731; in the data active = activation above about 23%;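 note: 0% = DMSO and 100% = reference agonist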
PPARg SRC2 ag: human PPARgamma SRC-2 recruitment agonism, confirmation; shares compounds with PPARg SRC-3 ag; activation, % at 8 µM; biochemical SRC-2 recruitment by PPARgamma; AID 1297; 790 tested, 52% active;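 note: 0% = vehicle alone and 100% = reference agonist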
PPARg SRC1 conf: confirmation of agonists of SRC-1 recruitment by human PPARgamma; shares compounds with PPARg SRC-3 ag; PPARgamma–SRC-1 coactivator recruitment biochemical assay; activation, % at 8 µM; 790 tested, 43% active; in the data active = activation above about 20%;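 note: 0% = vehicle wells and 100% = reference agonist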
PPARg SRC3 conf: human PPARgamma SRC-3 recruitment agonism, confirmation; shares compounds with PPARg SRC-3 ag; biochemical PPARgamma-SRC-3 coactivator recruitment, agonist mode; activation, % at 8 µM; 790 tested, 29% active; in the data active = activation above about 24%;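 note: 0% = vehicle wells and 100% = reference agonist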
Starred values were filed as active, the others as inactive; · = not tested or not shown. Cut-off read from the data, not from the text of the source, unless noted: active = activation above about 22%; inactive = the rest.

SMILES	PPARg SRC2 recr	SRC3 TRFRET art	PPARg SRC-1 ag	TR-FRET SRC-2 ct	SRC1 TRFRET art	PPARg SRC-3 ag	PPARg SRC2 ag	PPARg SRC1 conf	PPARg SRC3 conf
CC(C)c1[nH]nc2c1C(Cc1ccccc1)C(C#N)=C(N)O2 (centres undefined)	8	·	19*	1603	·	-7	7	4	4
CCCCc1ccc(/C=C(\C#N)C(N)=S)s1	0	1538	4	1625	1995	-1	·	·	·
O=C(CSc1ccc(-c2ccccc2)nn1)c1cccs1	7	1646	-3	1579	1739	1	·	·	·
COc1ccccc1C1=NN(C(=S)Nc2ccccc2)C(c2ccco2)C1 (centres undefined)	19	·	19*	1731	·	23	22*	19	13
COc1ccc(-c2c(C)n([O-])c3c([n+]2=O)CCCCC3)cc1OC	6	1685	-3	1628	1699	1	·	·	·
O=C1c2ccccc2C(=O)c2c1ccc1c(=O)n(-c3ccccc3)[nH]c21	6	1724	10	1455	1572	2	·	·	·
CN(C)c1ccc(N/C=C/C(=O)c2ccccc2)cc1	13	·	9	1663	·	21	·	·	·
COc1ccc(Cl)cc1-c1n[nH]c(=S)o1	104*	·	57*	3750*	·	119*	72*	50*	49*
CCCCC#Cc1ccccc1CC(=O)Nc1ccccc1	4	1581	2	1474	1573	-2	·	·	·
O=C(O)c1ccccc1NS(=O)(=O)c1ccccc1C(F)(F)F	1	·	2	1535	·	3	·	·	·
CCOC(=O)c1sc(=NC(=O)CCSc2ccccc2)n(C)c1C	-4	2393*	6	1413	2065	6	·	·	·
O=C(Nc1ccc(N2CCOCC2)cc1N1CCOCC1)c1ccc([N+](=O)[O-])cc1	14	·	3	1418	·	27*	3	0	2
COc1ccc(C)cc1N(C(=O)c1ccccc1F)c1nc2ccccc2s1	-9	1310	-1	1554	1545	-3	·	·	·
O=C(Nc1ccc2oc(-c3ccc(F)cc3)nc2c1)c1ccccc1F	28*	·	25*	2348*	·	21	14	12	6
COc1ccc(CCn2c(-c3ccc(Cl)cc3)n[nH]c2=S)cc1OC	5	1596	4	1399	1922	8	·	·	·
Cc1ccccc1OCCOc1ccccc1C=C(C#N)C#N	13	2057*	20*	2050*	2244	12	21	17	13
C#CCn1c(=NC(=O)CN2C(=O)CCC2=O)sc2cc(S(N)(=O)=O)ccc21	-2	1674	5	1657	1763	1	·	·	·
CC(=O)Nc1ccc(NC(=O)CSc2nnc(C)c(=O)[nH]2)cc1	2	1683	0	1495	1683	0	·	·	·
S=C(Nc1ccc2nsnc2c1)N1CCCCC1	22*	1795	17	1710	2191	9	21	18	14
COc1cc(NC(=O)[C@@H](NC(=O)c2ccco2)C(C)C)c(OC)cc1NC(=O)c1ccccc1	2	1418	6	1520	1783	3	·	·	·
CC(C)CCNC(=O)NC(=O)COC(=O)/C=C/c1cccc([N+](=O)[O-])c1	3	1560	13	1343	1733	3	·	·	·
Cc1ccc(CSc2nc3ncccc3[nH]2)cc1	25*	·	11	1846	·	16	18	16	10
Cc1cc(C)n2cc(CSc3ncn[nH]3)nc2n1	7	1837	-2	1357	1938	2	·	·	·
Cc1onc(-c2ccccc2Cl)c1C(=O)Nc1nn[nH]n1	5	1461	0	1475	1628	-5	·	·	·
Fc1cccc(CSc2ncnc3c2oc2ccccc23)c1	45*	·	36*	2464*	·	42*	39*	27*	27*
